Reference: PubChem BioAssay (Tox21)
Results filed as inconclusive are left out. Where a call stands in place of a potency, no number is given. The source holds several records for some structures; these can differ, active in one and inactive in another. Activity calls are given as the source filed them. Unless noted, the call rests on the fitted dose curve; in most records, active means well fitted curve in the direction sought with a large enough effect in the repeat runs; inconclusive means weak or mixed curves; inactive means no such curve, though single readings can be large; an effect the other way counts as inactive or inconclusive.

How the values were obtained:
[1] = qHTS assay to identify small molecule agonists of the RXR signaling pathway - cell viability counter screen (AID 1159529); further: nearly all actives have a fitted effect of over 50% in size; further: potency means the concentration at half of the fitted maximal effect
How it was run: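 Cell viability is measured by CellTiter-Glo luminescence, 30 min at room temperature, in wells already read for beta-lactamase. Engineered HEK 293T cells (RXR-alpha-UAS-bla) are dosed 16 hr at 37 C. Tetraoctyl ammonium bromide serves as positive control.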

[2] = qHTS assay to identify small molecule antagonists of the retinoid acid receptor (RAR) signaling pathway - cell viability counter screen (AID 1159551); further: nearly all actives have a fitted effect of over 35% in size
How it was run: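 Seed C3RL4 cells; next day add compound, then retinol to 1 uM final; incubate 6 h at 37 C; add CellTiter-Glo; read luminescence after 30 min at RT.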

[3] = qHTS assay to identify small molecule antagonists of the retinoic acid receptor (RAR) signaling pathway (AID 1159552; further: nearly all actives have a fitted effect of over 50% in size; further: potency means the concentration at half of the fitted maximal effect)
How it was run: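 Quantitative HTS in C3RL4 RARE-luciferase reporter cells. Compounds were added with 1 uM (final) retinol; luminescence was read after 6 hr.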

[4] = qHTS assay to identify small molecule agonists of the retinoic acid receptor (RAR) signaling pathway (AID 1159553); conditions: C3RL4 RARE luciferase reporter, agonist, 6 h; activation: at 73.3 µM (top of the series) unless noted; further: potency means the concentration at half of the fitted maximal effect
How it was run: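 Activation of retinol signaling was monitored via a RARE luciferase reporter in C3RL4 cells. After 6 hr compound treatment at 37 C, detection reagent was added for 30 min at room temperature before luminescence reading.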

[5] = qHTS assay to identify small molecule antagonists of the estrogen related receptor (ERR) signaling pathway from Tox21 library - cell viability counter screen (AID 1224834); further: nearly all actives have a fitted effect of over 30% in size; further: potency means the concentration at half of the fitted maximal effect
How it was run: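 CellTiter-Fluor fluorescence measured; ERR cells; 17.5 h compound incubation at 37 C; 30 min reagent step.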

[6] = target: Luciferin 4-monooxygenase (Photinus pyralis) (UniProt P08659); assay: qHTS assay to identify small molecule inhibitors of firefly luciferase (AID 1224835); further: nearly all actives have a fitted effect of over 25% in size; further: potency means the concentration at half of the fitted maximal effect
How it was run: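 Biochemical qHTS: compounds run as interplate titrations against purified firefly enzyme, with D-luciferin and ATP each at its KM concentration. Light output recorded by CCD imaging.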

[7] = qHTS assay to identify small molecule agonists of the constitutive androstane receptor (CAR) signaling pathway - cell viability counter screen (AID 1224836); further: nearly all actives have a fitted effect of over 45% in size
How it was run: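 Counter screen multiplexed with the CAR reporter readout: HepG2 cells co-transfected with hCAR and the CYP2B6-2.2kb construct receive a 15-concentration compound series and 0.75 uM PK11195 (final), then CellTiter-Fluor fluorescence is read after 23 h.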

[8] = qHTS assay to identify small molecule antagonists of the constitutive androstane receptor (CAR) signaling pathway - cell viability counter screen (AID 1224837); further: nearly all actives have a fitted effect of over 45% in size
How it was run: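 Using CellTiter-Fluor, viability is scored in HepG2 cells stably carrying hCAR and a 2.2kb CYP2B6 reporter after 23 hr compound exposure across 15 concentrations, with CITCO present at 50 nM.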

[9] = target: Nuclear receptor subfamily 1 group I member 3 (Homo sapiens) (UniProt Q14994); assay: qHTS assay to identify small molecule antagonists of the constitutive androstane receptor (CAR) signaling pathway (AID 1224838);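 further: HepG2 cells stably expressing hCAR with CYP2B6 luciferase reporter stimulated by CITCO; nearly all actives have a fitted effect of over 40% in size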; further: potency means the concentration at half of the fitted maximal effect
How it was run: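 Reporter luminescence was quantified after 24 h exposure of hCAR/CYP2B6-2.2kb double-stable HepG2 cells to compounds at 15 concentrations in the presence of 50 nM CITCO final.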

[10] = qHTS assay to identify small molecule antagonists of the estrogen related receptor signaling pathway with the pleiotropic PPARgamma coactivator (PGC) from Tox21 10K library - cell viability counter screen (AID 1224840; active means well fitted cell-killing curve with a large enough effect in the repeat runs, not every such curve was filed as active; further: nearly all actives have a fitted effect of over 40% in size; further: potency means the concentration at half of the fitted maximal effect)
How it was run: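 Here the PGC/ERR cells serve as a cytotoxicity control: they are exposed to compounds for 17.5 hours at 37 C, and live-cell signal is quantified using CellTiter-Fluor fluorescence.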

[11] = target: Thyrotropin receptor (Homo sapiens) (UniProt P16473); assay: qHTS assay to identify small molecule agonists of the thyroid stimulating hormone receptor (TSHR) signaling pathway (AID 1224843; calls by dose curve; further: nearly all actives have a fitted effect of over 45% in size)
How it was run: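 TSHR-HEK293 cells in agonist mode, 30 min room-temperature step, then cAMP measured by competitive HTRF (cAMP-d2 with anti-cAMP cryptate) after 1 h at room temperature. Tested at 15 concentrations in triplicate.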

[12] = qHTS assay to identify small molecule agonists of the hypoxia (HIF-1) signaling pathway - cell viability counter screen (AID 1224844; calls by dose curve; further: nearly all actives have a fitted effect of over 50% in size; further: potency means the concentration at half of the fitted maximal effect)
How it was run: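 Multiplexed with the HRE beta-lactamase assay, this viability read used CellTiter-Glo luminescence (30 min, RT) on HRE-bla ME-180 cells treated 17 hrs with compounds in 0.5% dialyzed FBS medium.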

[13] = qHTS assay to identify small molecule antagonists of the estrogen related receptor signaling pathway with the pleiotropic PPARgamma coactivator (PGC) from Tox21 10K library (AID 1224841; call rule not given here; further: actives are mostly falling curves and most rising ones were filed inactive; nearly all actives have a fitted effect of over 50% in size; further: potency means the concentration at half of the fitted maximal effect)
How it was run: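 Each well held 2,000 PGC/ERR cells, pre-incubated six hours (37 C, 5% CO2). Test substances in DMSO were added by pin tool and left for 18 h at 37 C before luciferase detection by One-Glo.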

[14] = qHTS assay to identify small molecule agonists of the estrogen related receptor signaling pathway with the pleiotropic PPARgamma coactivator (PGC) from Tox21 10K library (AID 1224842); further: nearly all actives have a fitted effect of over 15% in size
How it was run: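 PGC/ERR reporter cell line, 2,000 cells per well, incubated 6 h at 37 C before 23 nL compound in DMSO was added. After 18 h at 37 C, One-Glo luminescence read following 30 min at room temperature.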

[15] = target: Nuclear receptor subfamily 1 group I member 3 (Homo sapiens) (UniProt Q14994); assay: qHTS assay to identify small molecule agonists of the constitutive androstane receptor (CAR) signaling pathway (AID 1224839); further: nearly all actives have a fitted effect of over 15% in size; further: potency means the concentration at half of the fitted maximal effect
How it was run: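 A 15-concentration quantitative screen uses HepG2 cells co-transfected stably with human CAR and CYP2B6-2.2kb reporter. Treatment lasts 24 h with 0.75 uM PK11195 final present; ONE-Glo luminescence is the signal.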

Thyrotropin receptor (Homo sapiens), sequence (P16473 whole entry, looked up): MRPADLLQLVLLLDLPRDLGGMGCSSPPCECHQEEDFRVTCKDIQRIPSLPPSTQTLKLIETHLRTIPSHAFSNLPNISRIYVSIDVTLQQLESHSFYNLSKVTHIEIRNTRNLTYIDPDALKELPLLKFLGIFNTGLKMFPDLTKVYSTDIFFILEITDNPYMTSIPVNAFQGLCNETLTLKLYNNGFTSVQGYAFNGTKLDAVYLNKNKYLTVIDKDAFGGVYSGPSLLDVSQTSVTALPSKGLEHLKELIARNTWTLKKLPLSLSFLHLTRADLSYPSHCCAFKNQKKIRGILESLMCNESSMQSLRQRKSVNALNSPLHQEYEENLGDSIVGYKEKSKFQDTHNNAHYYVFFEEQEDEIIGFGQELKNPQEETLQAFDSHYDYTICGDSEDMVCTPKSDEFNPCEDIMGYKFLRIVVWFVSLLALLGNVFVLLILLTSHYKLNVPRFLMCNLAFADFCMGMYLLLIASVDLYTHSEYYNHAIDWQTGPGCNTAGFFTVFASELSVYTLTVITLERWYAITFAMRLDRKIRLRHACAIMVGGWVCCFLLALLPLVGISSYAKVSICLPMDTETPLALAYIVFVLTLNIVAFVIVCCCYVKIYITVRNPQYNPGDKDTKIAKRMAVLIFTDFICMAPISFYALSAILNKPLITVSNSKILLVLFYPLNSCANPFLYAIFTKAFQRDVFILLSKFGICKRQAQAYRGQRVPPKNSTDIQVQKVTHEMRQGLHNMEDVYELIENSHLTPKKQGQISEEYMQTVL
Nuclear receptor subfamily 1 group I member 3 (Homo sapiens), sequence (Q14994 whole entry, looked up): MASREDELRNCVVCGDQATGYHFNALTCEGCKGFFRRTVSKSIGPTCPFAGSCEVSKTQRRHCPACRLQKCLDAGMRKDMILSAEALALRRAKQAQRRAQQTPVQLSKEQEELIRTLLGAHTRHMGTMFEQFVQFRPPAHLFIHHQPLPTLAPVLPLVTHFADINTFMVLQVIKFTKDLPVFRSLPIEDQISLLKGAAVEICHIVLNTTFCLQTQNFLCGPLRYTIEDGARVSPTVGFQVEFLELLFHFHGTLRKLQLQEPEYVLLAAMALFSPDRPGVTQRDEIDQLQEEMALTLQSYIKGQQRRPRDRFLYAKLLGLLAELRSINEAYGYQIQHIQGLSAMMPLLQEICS
Luciferin 4-monooxygenase (Photinus pyralis), sequence (P08659 whole entry, looked up): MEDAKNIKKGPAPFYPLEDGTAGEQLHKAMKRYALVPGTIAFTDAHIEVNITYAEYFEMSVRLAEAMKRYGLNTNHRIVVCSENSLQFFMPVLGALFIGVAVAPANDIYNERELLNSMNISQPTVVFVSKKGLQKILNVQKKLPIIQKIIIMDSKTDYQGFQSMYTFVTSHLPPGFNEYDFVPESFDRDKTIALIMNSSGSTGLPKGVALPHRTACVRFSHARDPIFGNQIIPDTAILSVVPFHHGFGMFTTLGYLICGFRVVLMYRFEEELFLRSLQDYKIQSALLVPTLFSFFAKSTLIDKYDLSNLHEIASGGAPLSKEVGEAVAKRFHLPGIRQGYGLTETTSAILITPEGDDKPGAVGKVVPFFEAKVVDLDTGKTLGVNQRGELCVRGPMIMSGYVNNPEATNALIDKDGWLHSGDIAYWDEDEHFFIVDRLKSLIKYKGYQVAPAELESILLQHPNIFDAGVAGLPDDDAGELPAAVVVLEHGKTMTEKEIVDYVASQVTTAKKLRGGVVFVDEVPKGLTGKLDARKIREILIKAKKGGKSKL

Compound	Potency [1]	Potency [2]	Potency [3]	Potency [4]	Potency [5]	Potency [6]	Potency [7]	Potency [8]	Potency [9]	Potency [10]	Potency [11]	Potency [12]	Potency [13]	Potency [14]	Potency [15]
CC(=O)Nc1ccc2c(c1)Cc1cc(NC(C)=O)ccc1-2	inactive	inactive	inactive	30.6 µM (active)	inactive	inactive	inactive	inactive	inactive	inactive	inactive	inactive			
CC[C@]12CCCN3CCc4c(n(c5ccccc45)[C@@](O)(C(=O)OC)C1)[C@@H]32	inactive	inactive	inactive	inactive	inactive	inactive	inactive	inactive		inactive		inactive	inactive	inactive	
C/C=C/C(=O)N(CC)c1ccccc1C	inactive	inactive	inactive	inactive	inactive	inactive	inactive	inactive	inactive	inactive	inactive	inactive	inactive	inactive	27.3 µM (active)
c1ccc2c(c1)[nH]c1ccccc12	inactive	inactive	inactive	inactive	inactive	39.2 µM (active) and inactive	inactive	inactive	inactive	inactive		inactive			
C=CC(C)(O)CCC=C(C)C (stereo not given)	inactive	inactive	inactive	inactive	inactive	inactive	inactive	inactive	inactive	inactive	inactive	inactive			
ClC/C=C/CCl	inactive	inactive	inactive	inactive		inactive	inactive	inactive	inactive	inactive	inactive	inactive	inactive	inactive	inactive
Cc1cccc(Nc2ccccc2C(=O)O)c1C	inactive	inactive	inactive	inactive	inactive	79.6 µM (active)	inactive	inactive	inactive	inactive		inactive			
COCCOCCOCCO	inactive	inactive	inactive	inactive	inactive	inactive	inactive	inactive	inactive	inactive	inactive	inactive	inactive	inactive	inactive
CN(C)/N=N/c1nc[nH]c1C(N)=O	inactive	inactive	inactive	inactive	inactive	inactive	inactive	inactive		inactive	inactive	inactive	inactive	inactive	
FC(F)(F)C(Cl)Br (stereo not given)	inactive	inactive	inactive	inactive	inactive	inactive	inactive	inactive		inactive	inactive	inactive	inactive	inactive	
Cc1ccc([N+](=O)[O-])c(C)c1	24.6 µM (active) and inactive	inactive	6.11 µM (active) and inactive	inactive	17.2 µM (active) and inactive	31.7 µM (active) and inactive			8.63 µM (active) and inactive	21.7 µM (active) and inactive	inactive	4.37 µM (active) and inactive	61.1 µM (active) and inactive	inactive	
COc1ccc(C(=O)c2ccccc2O)c(O)c1	inactive	inactive	inactive	inactive	inactive	inactive	inactive	inactive	inactive	inactive	inactive	inactive	inactive	inactive	
CC1(C)O[C@@H]2C[C@H]3[C@@H]4C[C@H](F)C5=CC(=O)C=C[C@]5(C)[C@@]4(F)[C@@H](O)C[C@]3(C)[C@]2(C(=O)CO)O1	inactive	inactive	inactive	inactive	inactive	inactive	inactive	inactive		inactive	inactive	inactive			
O=C(O)c1ccc(O)cc1	inactive	inactive	inactive	inactive	inactive	inactive	inactive	inactive	inactive	inactive	inactive	inactive	inactive	inactive	inactive
CC(=O)OC(C)C	inactive	inactive	inactive	inactive	inactive	inactive	inactive	inactive		inactive	inactive	inactive			
Cc1ccc2c(c1)C(=O)OC2=O	inactive	inactive	inactive	inactive	inactive	inactive	inactive	inactive	inactive	inactive		inactive			inactive
CC(=O)Oc1c(C)c(C)c2c(c1C)CC[C@@](C)(CCC[C@H](C)CCC[C@H](C)CCCC(C)C)O2	inactive	inactive	inactive	inactive	inactive	inactive	inactive	inactive	inactive	inactive	inactive	inactive	inactive	inactive	
OCCNCCO	inactive	inactive	inactive	inactive	inactive	inactive	inactive	inactive		inactive	inactive	inactive	inactive	inactive	
